Compound activity as filed in PubChem BioAssay.
PLK1 PBD block – blocks phosphopeptide binding to human PLK1 polo-box domain; P53350; Plk1 PBD binding of FITC phosphopeptide, fluorescence polarization; Potency, µM, inactives show max response, negative = inhibition, most hits filed as inhibitors; 2.8% of 360,000 active; AID 720504; further: series mostly up to about 57 µM; on the % scale 0 is the no-effect control and ±100 the full control effect; nearly all actives have a fitted effect of over 65% in size
JMJD2A Tudor inh – inhibitors of human JMJD2A Tudor domain | O75164 | AlphaScreen JMJD2A-Tudor / H3K4me3 peptide binding | Potency, µM (highest dose often 114 µM), for inactives: top-dose activity change, negative = inhibition, usual class: inhibitors | 4.4% of 390,000 active | AID 504339; further: on the % scale 0 is the no-effect control and ±100 the full control effect; nearly all actives have a fitted effect of over 50% in size
Target sequence (O75164 whole entry, looked up, the tested form may be a part): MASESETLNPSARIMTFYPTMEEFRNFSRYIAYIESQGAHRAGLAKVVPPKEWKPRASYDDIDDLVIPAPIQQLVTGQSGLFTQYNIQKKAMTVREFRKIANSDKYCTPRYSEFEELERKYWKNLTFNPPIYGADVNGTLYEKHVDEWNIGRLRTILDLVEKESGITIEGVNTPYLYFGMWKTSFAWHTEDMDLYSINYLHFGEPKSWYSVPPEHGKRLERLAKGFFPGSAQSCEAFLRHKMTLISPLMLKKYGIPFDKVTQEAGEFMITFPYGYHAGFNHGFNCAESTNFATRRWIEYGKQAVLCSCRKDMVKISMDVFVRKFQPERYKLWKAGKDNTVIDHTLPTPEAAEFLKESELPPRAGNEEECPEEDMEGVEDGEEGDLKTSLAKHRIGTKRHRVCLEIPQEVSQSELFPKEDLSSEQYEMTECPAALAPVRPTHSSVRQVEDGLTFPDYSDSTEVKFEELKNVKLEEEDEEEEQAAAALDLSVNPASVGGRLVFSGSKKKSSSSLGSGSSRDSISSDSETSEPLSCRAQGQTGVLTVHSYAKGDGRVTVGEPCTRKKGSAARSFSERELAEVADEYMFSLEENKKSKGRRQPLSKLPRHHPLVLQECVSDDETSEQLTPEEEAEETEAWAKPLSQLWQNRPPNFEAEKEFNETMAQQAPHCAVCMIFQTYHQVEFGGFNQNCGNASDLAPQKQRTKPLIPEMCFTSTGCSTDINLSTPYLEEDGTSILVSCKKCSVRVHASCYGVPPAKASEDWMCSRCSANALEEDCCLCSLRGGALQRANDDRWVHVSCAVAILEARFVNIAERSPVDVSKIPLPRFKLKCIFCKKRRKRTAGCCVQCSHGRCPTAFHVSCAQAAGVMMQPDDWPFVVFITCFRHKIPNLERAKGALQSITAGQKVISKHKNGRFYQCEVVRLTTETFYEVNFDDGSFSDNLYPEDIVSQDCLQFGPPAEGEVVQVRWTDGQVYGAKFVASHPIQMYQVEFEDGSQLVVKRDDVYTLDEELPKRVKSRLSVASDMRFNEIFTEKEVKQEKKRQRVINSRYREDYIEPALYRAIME
Sfp inh – Sfp phosphopantetheinyl transferase inhibition; AID 1490; 3.5% of 310,000 active; Potency, µM, for inactives: largest response in the series, negative = inhibition, actives largely listed as inhibitors; Biochemical Sfp PPTase activity, qHTS; Q9F4F7;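 further: the enzyme is Sfp with the accession as filed and its product quenches rhodamine fluorescence; 0% = enzyme reaction without inhibitor and -100% = no enzyme wells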
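Reaction rates are the 30-min fluorescence difference (ex 525, em 598 nm) in wells containing 15 nM Sfp, 5 uM rhodamine-CoA and 12.5 uM BHQ-2-YbbR at pH 7.6 with 10 mM MgCl2.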
BAZ2B inh – inhibitors of human BAZ2B bromodomain; Potency, µM (highest dose often 114 µM), for inactives: top-dose activity change, negative = inhibition, actives largely listed as inhibitors; 4.4% of 360,000 active; Q9UIF8; AlphaScreen BAZ2B-H3K14Ac peptide displacement; further: on the % scale 0 is the no-effect control and ±100 the full control effect; nearly all actives have a fitted effect of over 60% in size
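AlphaScreen displacement: compounds (up to 110uM) incubated 30 min at room temperature with a preformed 50 nM BAZ2B/50 nM biotinylated H3K14Ac peptide complex in PBS pH 7.4 with Tween-20. Donor and acceptor beads at 10 ug/mL final added, 20 min light-protected before reading.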
HP1b chromo inh – blocks HP1-beta chromodomain binding to methylated histone tails | P83916 | AlphaScreen HP1-beta / biotin-H3K9me3 peptide binding | Potency, µM (series often up to 114 µM), without a hit: at the top dose activity change, negative = inhibition, usual class: inhibitors | 0.56% of 390,000 active; further: nearly all actives have a fitted effect of over 70% in size
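AlphaScreen: HP1-beta (50 nM) preformed 30 min with biotin-H3(1-18)K9me3 peptide (50 nM) in PBS pH 7.4, 0.01% Tween-20. Compound added for 30 min at RT, then streptavidin donor/nickel chelate acceptor beads (10 ug/mL) for 30 min.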
G9a inh – inhibitors of human histone lysine methyltransferase G9a; Q96KQ7; G9a H3K9 monomethylation, AlphaScreen, 2 h; Potency, µM (top dose mostly 102 µM), for the others: top-dose activity, negative = inhibition, most hits filed as inhibitors; 8.8% of 350,000 active; AID 504332; further: on the % scale 0 is the no-effect control and ±100 the full control effect; nearly all actives have a fitted effect of over 75% in size
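G9a (20 nM) preincubated 15 min RT with compounds, then 500 nM biotinylated H3K9 peptide and 20 uM SAM added; 2 h RT reaction. Monomethyl-H3K9 product detected by AlphaScreen with anti-H3K9me1 antibody, streptavidin donor and anti-rabbit IgG acceptor beads.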
Numbers without * were called inactive; ? = inconclusive; / = not tested or not shown; ! = not active in a repeat; [ ] = remark or other dose. Hits are enriched below; roughly 12% of the tested compounds scored in any of these assays. The call rests on the fitted dose curve; in most records, active means well fitted curve in the direction sought with a large enough effect; inconclusive means small, poorly fitted or top-dose-only effect, or another doubt; inactive means no such curve, though single readings can be large; an effect the other way counts as inactive or inconclusive. Potency means the concentration at half of the fitted maximal effect.

SMILES	PLK1 PBD block	JMJD2A Tudor inh	Sfp inh	BAZ2B inh	HP1b chromo inh	G9a inh
Cc1ccc2c(c1)C(=O)N1c3cc(C)c(C)cc3NC(=O)C1C(=O)N2 (stereo not drawn)	1.6%	/	/	/	/	/
CC1CCN(CCCn2c(=S)[nH]c3c(sc4ccc([N+](=O)[O-])cc43)c2=O)CC1	-9.3%	-12.7%	56.2µM*	-16.8%	27.9%	39.8µM*
COc1ccccc1-c1nnc(SCc2ccccn2)n1C	-8.0%	-1.3%	-13.1%	4.5%	5.4%	19.9%[12.7 µM]
COc1ccc(-c2csc(Nc3ccc(S(N)(=O)=O)cc3)n2)cc1	?	-18.9%	?	50.1µM*	-28.2%	-8.5%[2.33 µM]
COc1cccc(C(=O)NC(=S)Nc2ccc(Cl)c(C(=O)O)c2)c1	-26.8%	-19.7%	?	?	-14.2%	?
Cn1c(N)c(C(=O)Nc2cccc(Cl)c2)c(=O)n(C)c1=O	2.9%	-2.7%	2.7%	10.9%	9.2%	24.9%
COc1ccc(S(=O)(=O)Nc2nnc(CC(C)(C)C)s2)cc1	29.9µM*	4.8%	-2.9%	-29.9%	4.3%	35.5µM*
Cc1cc(C)nc(NN2C(=O)C=CC2=O)n1	?	?	14.1µM*	0.9%	?	2.82µM*
CCc1ccc2c(CN3CCc4cc(OC)c(OC)cc4C3)cc(=O)oc2c1	4.5%	-16.4%	-6.5%	-36.9%	33.4%	8.91µM*
CN(C)CCCNC(=O)C1(O)c2cc(Br)ccc2NC(=O)N1c1c(F)cccc1F (stereo not drawn)	-4.7%	-4.4%	2.1%	-2.7%	24.8%	3.8%
CCC(CC)c1nnc(NC(=O)CCc2ccc(OC)cc2)s1	-11.0%	-17.0%	44.7µM*	?	23.6%	?
CC(=O)N1c2ccc(S(=O)(=O)N3CCCC3)cc2CC1C(=O)NCc1ccc(OC(C)C)cc1 (stereo not drawn)	?	-32.8%	5.3%	-2.1%	19.3%	4.9%
COc1cccc(-c2nc(CS(=O)CC(=O)NC(C)CCc3ccccc3)c(C)o2)c1 (stereo not drawn)	?	-17.1%	-0.7%	-28.2%	4.5%[57 µM]	?
CC(=O)N1CCc2c(sc3c2c(=O)n(CCc2ccccc2)c(=O)n3CC(=O)Nc2ccc(C)c(F)c2)C1	/	-24.7%	/	-17.6%	1.6%	-8.5%[59 µM]
COc1ccc(N2CCN(CC(O)COc3cc(C)ccc3C)CC2)cc1 (stereo not drawn)	0.0%	-33.5%	-10.5%	?	19.6%	8.91µM*
CCCc1nc(NC(=O)c2ccccc2)nc(NC(=O)c2ccccc2)n1	-3.4%	-11.6%	-11.0%	19.2%	24.3%	70.8µM*
COc1cccc(COCC(O)Cn2cnc3cc(C)c(C)cc32)c1 (stereo not drawn)	1.1%	3.55µM*	-13.8%	?	?	6.31µM*
OC(CNCc1ccco1)COc1ccccc1 (stereo not drawn)	-5.6%	-19.6%	19.0%	18.0%	32.9%	-11.7%[59 µM]
Cn1nc(-c2ccccc2F)c2cc(C(=O)NCCc3ccc(Cl)cc3)sc21	/	-0.3%	/	/	42.2%	-3.7%[59 µM]
Fc1ccc(NC(=S)N2CCn3cccc3C2c2cccnc2)cc1 (stereo not drawn)	-8.6%	-10.5%	4.2%	?	15.0%	?
CCCCN(CC)CCCNC(=O)Nc1sc2nc3n(c(=O)c2c1C)CCC(C)CC3 (stereo not drawn)	/	-32.0%	/	-20.6%	29.6%	1.4%[59 µM]
Cc1ccccc1N=C/C=C1\N(C)c2ccccc2C1(C)C	-14.0%	-28.7%	7.7%	7.2%	3.1%	?
CC(C)Cc1ccc(S(=O)(=O)NCc2nc3cccnc3n2Cc2ccccc2)cc1	/	-21.3%	/	-2.3%	22.6%[57 µM]	5.9%[59 µM]
CCOc1ccc(N(CC)S(=O)(=O)N2CCCC(C(=O)Nc3cc(Cl)ccc3OC)C2)cc1 (stereo not drawn)	/	-7.0%	/	-12.5%	42.0%	-0.4%[59 µM]
COc1ccc(CCNC(=O)C2=CCN(S(=O)(=O)c3ccc(F)cc3)CC2)cc1OC	-17.9%	-14.5%	0.6%	-3.5%	16.9%	?
SMILES	PLK1 PBD block	JMJD2A Tudor inh	Sfp inh	BAZ2B inh	HP1b chromo inh	G9a inh
Cc1cccc(NS(=O)(=O)c2ccc3[nH]c(=O)cc(C(=O)OC(C)C(=O)Nc4ccc([N+](=O)[O-])cc4)c3c2)c1 (stereo not drawn)	-1.1%	?	14.6%	-36.3%	2.5%	44.7µM*
COC(=O)c1c(NC(=O)c2ccccc2[N+](=O)[O-])sc2c1CC(C)(C)NC2(C)C	-6.4%	-27.0%	3.4%	-2.3%	-3.2%	2.6%[59 µM]
CCCC[C@H]1CCCO[C@@](C(=O)NCc2ccccn2)(C(F)(F)F)C1	/	0.7%	3.9%	/	24.9%	/
COc1ccc2oc(C(=O)OCC(=O)N(C)CC(=O)Nc3ccc(C)cc3)c(C)c2c1	-3.2%	-12.9%	/	4.0%	18.1%	50.1µM*
CCN1C(=O)[C@H]2[C@@H](c3ccc(-c4ccccc4)cc3)N[C@@](CC(C)C)(C(=O)OC)[C@H]2C1=O	-11.1%	-7.9%	/	3.8%	38.3%	-5.3%[2.33 µM]
CCN(CC)c1ccc(N=Cc2ccc(N(CC)CC)cc2O)cc1	71.0%	39.8µM*	?	17.8µM*	?	?
CCn1c(O)c(N=NC(=O)CNC(=O)/C=C/c2ccco2)c2ccccc21	-2.3%	-23.0%	?	-5.5%	17.1%	56.2µM*
O=C(O)c1ccc(S(=O)(=O)c2ccc(Sc3ccc(C(=O)O)c(C(=O)O)c3)cc2)cc1	-22.2%	-14.1%	4.4%	50.1µM*	15.6%	44.7µM*
O=C(COc1ccc(Cl)cc1Cl)OCC(=O)N1CCCc2ccccc21	-0.1%	39.8%	4.1%	22.9%	86.6%	27.4%
CC1=NN(C(N)=S)C(=O)C1N=Nc1ccc(Cl)cc1Cl (stereo not drawn)	-29.4%	50.1µM*	10.4%	?	-22.1%	/
CC1CCCCN1S(=O)(=O)c1ccc2c(c1)oc(=O)n2CC(=O)Nc1ccc(Cl)cc1 (stereo not drawn)	/	-14.0%	/	-0.2%	34.8%	-20.5%[59 µM]
O=C(CN1CCN(c2ccccc2F)CC1)c1ccc2cc[nH]c2c1	-13.6%	-31.2%	-11.2%	4.3%	31.8%	25.1µM*
COc1ccc(C2CC(=O)n3nc(C45CC6CC(CC(C6)C4)C5)nc3S2)cc1OC (stereo not drawn)	-7.9%	-7.4%	0.7%	-10.2%	4.2%	11.2µM*
Cc1ccc(-c2ccc(/C=C3\C(=O)ON=C3c3ccccc3)o2)c([N+](=O)[O-])c1	1.68µM*	22.4µM*	22.4µM*	10µM*	-54.8%	27.1%[0.501 µM]
N#Cc1ccsc1NC(=O)C1=COCCO1	-12.7%	-25.0%	/	-13.3%	21.7%	25.7%[12.7 µM]
Cc1ccc(CN(C(=O)c2ccccc2)c2ccccn2)o1	/	-28.8%	/	?	45.2%	-28.2%[59 µM]
O=C(Nc1nnc(S(=O)(=O)N2CCCCCC2)s1)c1ccccc1Cl	-10.1%	?	29.5%	?	49.9%	10µM*!
CC1(Cc2ccc(F)cc2)C(=O)Nc2ccc(-c3cccnc3)cc21 (stereo not drawn)	1.0%	/	/	/	/	/
COc1ccc(-c2csc(Nc3ccc(S(=O)(=O)Nc4cc(C)on4)cc3)n2)cc1	18.9µM*	?	-24.7%	?	-31.9%	44.7µM*
CCN(c1ccccc1)S(=O)(=O)c1cc(Br)cc2c1N(C(=O)C1CC1)CC2	/	-14.0%	/	-1.8%	12.6%	-30.0%[59 µM]
O=[S+]1([O-])N=C(Oc2cccnc2)c2ccccc21	/	2.1%	/	/	/	/
